Rows were chosen to be rich in hits. Some 11% of all compounds tested hit in one or more screens of this group.
HCV inhibitor: HCV inhibition. hit rate 3.4% among 340,000. Huh7.5.1 HCVcc-Cre infection, luciferase reporter, 44 h. Potency, µM (doses to about 41.8 µM), hits mostly inhibitors
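Reporter virus HCVcc-Cre (~0.5 moi) infects cells exposed to compound; seeding density 1,000 cells/well with 4 h settling beforehand. Luminescence, 15 sec read, taken 44 h post-infection following a 15 min RT substrate incubation.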
AMA1-RON2 inh: disrupts binding of P. falciparum AMA1 to RON2. AlphaScreen AMA1-biotinylated RON2 peptide binding. hit rate 0.2% among 360,000. Potency, µM (titrated, usually from 58.2 µM), actives largely listed as inhibitors; further: nearly all actives have a fitted effect of over 45% in size
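AMA1 (3D7) with his tag at 25 nM final met compounds first, then biotinylated RON2 peptide at 25 nM; detection used donor plus acceptor beads, 10 µg/mL apiece, read by AlphaScreen after 30 min at room temperature.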
Pf growth 48h: inhibits P. falciparum growth in the first generation, 48 h | P. falciparum luciferase growth in erythrocytes, 48 h | Potency, µM (highest dose often 28.7 µM), usual class: inhibitors | hit rate 5.9% among 310,000 | AID 504832
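A one-generation exposure of luciferase-tagged malaria parasites in RPMI 1640/Albumax erythrocyte culture, 37 C and 5% CO2. Inhibition is inferred from decreased luminescence after adding detection reagent.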
AmpC inh detg: blocks E. coli AmpC beta-lactamase in detergent assay; Potency, µM (doses to about 114 µM), hits mostly inhibitors; P00811; AmpC hydrolysis of nitrocefin, absorbance 480 nm, 0.01% Triton; hit rate 0.041% among 370,000; further: nearly all actives have a fitted effect of over 25% in size
Target sequence (P00811 whole entry, looked up): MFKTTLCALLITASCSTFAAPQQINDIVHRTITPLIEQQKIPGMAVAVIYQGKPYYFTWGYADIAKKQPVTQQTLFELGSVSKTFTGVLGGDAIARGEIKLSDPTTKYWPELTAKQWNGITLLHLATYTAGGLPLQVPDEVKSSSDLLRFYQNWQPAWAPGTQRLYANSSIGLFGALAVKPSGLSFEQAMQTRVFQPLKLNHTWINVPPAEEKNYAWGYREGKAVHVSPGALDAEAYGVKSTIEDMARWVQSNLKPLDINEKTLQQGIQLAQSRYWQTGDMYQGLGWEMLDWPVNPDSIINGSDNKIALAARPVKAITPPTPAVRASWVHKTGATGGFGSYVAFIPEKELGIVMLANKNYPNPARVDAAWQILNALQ
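20 mM phosphate pH 7.0 + 0.01% (detergent screen) or 0.0001% Triton X-100; 5.3 nM AmpC reagent; cpd preinc 15 min RT; nitrocefin (800 uM stock) to start; A480 q20 s × 4 min; Activity was normalised to no-enzyme and no-compound control wells.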
AmpC inh no detg: AmpC beta-lactamase inhibition without detergent; P00811; AmpC nitrocefin hydrolysis, absorbance 480 nm, 0.0001% Triton; Potency, µM (titrated, usually from 57.1 µM), hits mostly inhibitors; hit rate 0.52% among 330,000; further: nearly all actives have a fitted effect of over 20% in size
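20 mM phosphate pH 7.0 + 0.01% (detergent screen) or 0.0001% Triton X-100; 5.3 nM AmpC reagent; cpd preinc 15 min RT; nitrocefin (800 uM stock) to start; A480 q20 s × 4 min; Activity was normalised to no-enzyme and no-compound control wells.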
Pf growth 96h: inhibits malaria parasite growth, 96 h. Potency, µM (highest dose often 28.7 µM), most hits filed as inhibitors. hit rate 6.9% among 320,000. P. falciparum luciferase reporter growth, 96 h
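Readout is luminescence from an integrated firefly luciferase in P. falciparum. Red cells, 2% hematocrit and 0.05% parasitemia final, were cultured with compound through two parasite generations (96 hours) at 37 C, 5% CO2.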
Hits are given with their value; . = inactive; ? = inconclusive; / = no result shown; [ ] = another dose, or the depositor's remark. The call rests on the fitted dose curve; in most records, active means well fitted curve in the direction sought with a large enough effect; inconclusive means small, poorly fitted or top-dose-only effect, or another doubt; inactive means no such curve, though single readings can be large; an effect the other way counts as inactive or inconclusive.

SMILES	HCV inhibitor	AMA1-RON2 inh	Pf growth 48h	AmpC inh detg	AmpC inh no detg	Pf growth 96h
CCc1cccc(NC(=O)C(Cc2ccccc2)n2cccc2)c1 (stereo not drawn)	/	/	/	.	/	/
Fc1cccc(Cl)c1Cn1ncc2ccccc21	.	.	.	.	.	.
CCCCn1nc(NC(=O)c2cccs2)c2cc3ccccc3nc21	?	.	.	.	.	.
CCN(c1ccccc1)S(=O)(=O)c1ccc(OC)c(NC(=O)CNCCc2ccccc2)c1	7.08µM	.	11.7µM	.	.	?
O=C(CSc1ccc(Cl)cc1)Nc1ccc(NC(=O)c2ccco2)cc1	.	.	.	.	.	.
COc1ccc(S(=O)(=O)N2CCC(C(=O)N[C@@H](C)C(=O)NCc3ccco3)CC2)cc1	/	.	/	/	/	/
COc1cc(OC)c(NC(=O)c2noc3c2CSc2ccccc2-3)cc1Cl	/	/	/	.	/	/
O=C(NC(=S)Nc1cc(-c2nc3ccccc3[nH]2)ccc1Cl)c1ccc2c(c1)OCO2	?	.	4.7µM	.	.	?
O=C(Nc1cccc(C(=O)N2CCOCC2)c1)c1cccnc1	.	.	.	.	.	/
CC1CCCCN1S(=O)(=O)c1ccc(NC(=O)c2cccs2)cc1 (stereo not drawn)	?	.	15µM	.	.	?
COc1cnn(-c2ccccc2)c(=O)c1SCc1ccc(Cl)cc1Cl	.	.	?	.	.	?
COc1ccc(OC)c(-n2c(C)cc(/C=C3\C(=N)N4N=C(CC(=O)N5CCOCC5)SC4=NC3=O)c2C)c1	.	.	?	.	.	12µM
CCOC(=O)CNC(=O)CSc1cn(CC(=O)N2CCCCCC2)c2ccccc12	/	/	/	.	/	/
CCC(C)n1c(=N)c(C(=O)NCc2ccccc2)cc2c(=O)n3cc(C)ccc3nc21 (stereo not drawn)	/	/	/	.	/	/
O=C(NC1CCCCC1)C12CC3CC(C1)CC(n1cncn1)(C3)C2	.	.	.	.	.	.
COc1cc2c(cc1OC)C1(CCCC1)C(N)=C2C#N	3.2µM	.	?	.	.	?
COc1ccc(NC(=O)/C(Cl)=C(/Cl)S(=O)Cc2ccc(Cl)cc2)cn1 (stereo not drawn)	7.94µM	.	.	.	.	?
CCOC(=O)c1oc2ccccc2c1NC(=O)c1ccc(Cl)s1	.	.	.	?	7.1µM	.
O=C(O)c1ccccc1C(=O)N1CCc2c([nH]c3ccccc23)C1C(F)(F)F (stereo not drawn)	.	.	.	.	.	.
COc1ccc(CNC(=O)Cn2ncn3nc(-c4cccs4)cc3c2=O)cc1	/	/	/	.	/	/
COc1cccc(-c2nc(SCc3cc(=O)c4ccc(C)c(C)c4[nH]3)n[nH]2)c1	/	/	/	.	/	/
Cc1ccc(-c2csc3ncnc(N4CCN(c5ccccc5O)CC4)c23)cc1	?	.	9.3µM	.	.	10µM
Cc1nnc(SCc2ccccn2)n(N)c1=O	.	.	.	?	.	.
CC(C)n1c(SCC(=O)Nc2ccccc2)nc2c1c(=O)n(C)c(=O)n2C	?	.	12µM	.	.	?
O=C(CCl)NCc1c(Cl)cccc1-n1cccc1	?	.	10µM	.	.	12µM
SMILES	HCV inhibitor	AMA1-RON2 inh	Pf growth 48h	AmpC inh detg	AmpC inh no detg	Pf growth 96h
Cc1ccc(NC(=O)c2cc3ccccc3oc2=N)cc1	.	.	.	.	.	.
CN(CC(=O)Nc1ccc(Cl)c(C(F)(F)F)c1)C(=O)CCNC(=O)c1ccco1	.	.	10µM	?	.	.
Cc1ccc(CN(C(=O)c2cc(=O)c3cc(C)cc(C)c3o2)C2CCS(=O)(=O)C2)cc1 (stereo not drawn)	.	.	3.29µM	.	.	9.28µM
O=C1c2ccccc2C(=O)N1CCCOc1ccccc1	.	.	.	.	.	/
Cc1nnc(N2CCC(C(=O)NCCc3ccccc3Cl)CC2)c2nn(-c3ccccc3)c(C)c12	/	/	/	.	/	/
OC1CCCN(C(=S)NCc2ccccc2)C1 (stereo not drawn)	.	.	.	.	.[2.29 µM]	3.3µM
CC(C)CNC(=S)Nc1ccc(Oc2ccccc2)cc1	?	.	.	.	.	5.2µM
CCOc1ccccc1CNC(=O)CCn1ccc2cc(S(=O)(=O)N3CCC(C)CC3)ccc21	/	/	/	.	/	/
Cc1ccc2nc(Cl)c(/C=N/NC(=O)[C@H]3C[C@@H]3c3ccccc3)cc2c1	?	.	?	.	.	2.1µM
CCc1nnc(NC(=O)Cn2c(=O)oc3ccccc32)s1	.	.	/	.	.	.
O=C(CN1CCN(c2ccc(F)cc2)CC1)Nc1ccccc1C(=O)NCCc1ccccc1	?	.	?	.	.	?
CCOc1ccc(NC(=O)Cn2cc(C(=O)c3ccc(F)cc3)c(=O)c3cc4c(cc32)OCO4)cc1	/	/	/	.	/	/
CC(=O)c1ccc(OCCCC(=O)N2CCN(S(=O)(=O)c3cccs3)CC2)cc1	?	.	?	.	.	9.3µM
O=C(c1ccco1)N1CCN(c2nnc(-c3ccccc3)c3ccccc23)CC1	.	.	/	.	.	?
CCNC(=O)/C(C#N)=C/c1c(N2CCN(Cc3ccc4c(c3)OCO4)CC2)nc2c(C)cccn2c1=O	.	.	7.4µM	?	.	3.7µM
CCC(=O)NCC(c1ccc2c(c1)OCO2)N1CCN(c2ccccc2)CC1 (stereo not drawn)	/	/	/	.	/	/
CCOC(=O)N1CCN(S(=O)(=O)c2ccc(C(=O)NNc3nc4c(C)cc(C)cc4s3)cc2)CC1	11µM	.	?	?	.	?
CC(=O)c1c(C(C)=O)c(C)n(Cc2ccc(Cl)cc2)c1C	?	.	/	.	.	1.5µM
O=C(NCCCn1ccnc1)c1nn2c(C(F)(F)F)cc(-c3ccc(Br)cc3)nc2c1Cl	?	.	1.5µM	.	.	2.9µM
Cc1ccc(Sc2ncccc2C(=O)NCc2cc([N+](=O)[O-])ccc2O)c(C)c1	.	.	.	.	.	?
COc1ccc(-c2coc3cc(OC4OC(CO)C(O)C(O)C4O)ccc3c2=O)cc1 (stereo not drawn)	.	.	.	.	.	12µM
COc1cc2ccccc2cc1C(=O)NC(=S)Nc1nnn(C)n1	.	.	.	.	.	?
Cc1ccc(Nc2c(-c3cccnc3)nc3ccc(Cl)cn23)cc1	/	/	/	.	/	/
Cc1ccc(N(C)C(=O)N2CCN(c3ccccn3)CC2)cc1	.	.	.	?	10µM	.
CCOC(=O)C1=C(C)N=C2c3ccccc3C(=O)C2C1c1ccc(Cl)cc1 (stereo not drawn)	15.8µM	.	10.4µM	?	.	10.4µM
CCC(=O)N1CCc2cc(S(=O)(=O)NCCC(=O)NC(C)c3ccccc3)ccc21 (stereo not drawn)	/	/	/	.	/	/
CCOc1ccc(NC(=S)NC(=O)/C=C/c2ccco2)cc1	?	.	.	.	.	12µM
C/C=C(\C)C(=O)N[C@@H](c1ccccc1)[C@@H](O)C(=O)O[C@H]1C[C@@]2(O)[C@@H](OC(=O)c3ccccc3)C3[C@](C)(C(=O)[C@H](OC(C)=O)C(=C1C)C2(C)C)[C@H](O)C[C@H]1OC[C@@]31OC(C)=O (stereo partly drawn)	?	.	?	?	.	?
O=[N+]([O-])c1ccc(Cl)c(NC2=NCCCCC2)c1	.	.	?	.	.	9.3µM
O=C(Nc1ccc(N2CCOCC2)cc1)c1cc2c(s1)CCCCC2	11µM	.	?	.	.	?

Assay outcomes as filed in PubChem.
